Where a name gives a salt, the structure may show the parent alone.

This assay concerns Danio rerio larvae (5 dpf). Briefly: excitability (activity period 17 minus period 16, 1-s interval sound) minus DMSO control (percentage points); higher = more acoustic excitability than DMSO larvae. The following applies: 10 µM; exposure time: 3 h pre-incubation + 3 h imaging. How it is done:
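Wild-type 5 dpf zebrafish larvae (n=48 per drug, 96-well plates, 28.5 °C) were exposed to Tocris FDA-approved library compounds at 10 µM (0.1% DMSO) for 3 h before and 3 h during imaging. Images were taken every 6 s during visual (moving coloured lines) and acoustic stimuli, and larvae were tracked with the DeepLabCut-based Z-LaP Tracker. Each behavioural measure is the treated-group mean minus the DMSO vehicle control mean (n=844), in percentage points. This mapping covers compounds with 4-character plate codes.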
Turning to `Nc1nc(Cl)nc2c1ncn2[C@@H]1O[C@H](CO)[C@@H](O)[C@@H]1F` [Clofarabine], the excitability stood at 4.52. Take `Nc1nc2c(ncn2COCCO)c(=O)[nH]1` [Acyclovir]: the excitability was 3.35. Take `Nc1nc(F)nc2c1ncn2[C@@H]1O[C@H](CO)[C@@H](O)[C@@H]1O` [Fludarabine]: the excitability came out at 1.97. Then `Brc1c(NC2=NCCN2)ccc2nccnc12`, with 6.71.

Turning to `CCc1ccc(CCOc2ccc(CC3SC(=O)NC3=O)cc2)nc1` (stereo not given) [Pioglitazone hydrochloride], the excitability was 9.48. Regarding `CC1CNc2c(cccc2S(=O)(=O)N[C@@H](CCCNC(=N)N)C(=O)N2CC[C@@H](C)C[C@@H]2C(=O)O)C1` (stereo not given in full) [Argatroban], the excitability was 0.775.

`Cc1ccc(O)c([C@H](CCN(C(C)C)C(C)C)c2ccccc2)c1` [Tolterodine L-tartrate]: the excitability stood at 4.8. With `Nc1nc2[nH]cc(CCc3ccc(C(=O)N[C@@H](CCC(=O)O)C(=O)O)cc3)c2c(=O)[nH]1` [Pemetrexed] the figure was 2.33; with `CC(c1cc2ccccc2s1)N(O)C(N)=O` (stereo not given) [Zileuton], 6.27.

For `Cc1nc(Nc2ncc(C(=O)Nc3c(C)cccc3Cl)s2)cc(N2CCN(CCO)CC2)n1` [Dasatinib], the excitability worked out at 17.4.

With `Cc1ccsc1C(=CCCN1CCC[C@@H](C(=O)O)C1)c1sccc1C` [Tiagabine hydrochloride], the excitability was -6.75. With `COC(=O)C1=C(C)NC(C)=C(C(=O)OC(C)C)C1c1cccc2nonc12` (stereo not given) [Isradipine] the figure was 15.3; with `CC(C)n1c(/C=C/C(O)CC(O)CC(=O)O)c(-c2ccc(F)cc2)c2ccccc21` (stereo not given) [Fluvastatin sodium], 3.75. In the case of `CC(C)(C#N)c1cc(Cn2cncn2)cc(C(C)(C)C#N)c1` [Anastrozole], the excitability stood at 3.43. Take `O=c1[nH]c(=O)n([C@H]2C[C@H](O)[C@@H](CO)O2)cc1C(F)(F)F` [Trifluorothymidine]: the excitability was 4.38. With `Nc1cc(N2CCCCC2)nc(N)[n+]1[O-]` [Minoxidil] the figure was 0.502; with `CC(C)c1nc(N(C)S(C)(=O)=O)nc(-c2ccc(F)cc2)c1/C=C/[C@@H](O)C[C@@H](O)CC(=O)O` [Rosuvastatin calcium], -2.24. Then `CC(C)N(CCCCOCC(=O)NS(C)(=O)=O)c1cnc(-c2ccccc2)c(-c2ccccc2)n1` [Selexipag], with 5.98; and `Nc1ccn([C@@H]2O[C@H](CO)[C@@H](O)C2(F)F)c(=O)n1` [Gemcitabine hydrochloride], with 1.87. With `NS(=O)(=O)c1cc(C(=O)O)c(NCc2ccco2)cc1Cl` [Furosemide] the figure was -1.6. In the case of `OCCOCCN1CCN(C2=Nc3ccccc3Sc3ccccc32)CC1` [Quetiapine hemifumarate], the excitability worked out at 9.04. In the case of `COc1ccccc1OCCNCC(O)COc1cccc2[nH]c3ccccc3c12` (stereo not given) [Carvedilol], the excitability came to 22.5.

Regarding `COc1cc2ncnc(Nc3ccc(F)c(Cl)c3)c2cc1OCCCN1CCOCC1` [Iressa], the excitability turned out to be 19.5. Then `O=C(c1ccc(OCCN2CCCCC2)cc1)c1c(-c2ccc(O)cc2)sc2cc(O)ccc12` [Raloxifene hydrochloride], with 9.77; and `O=C(NCC1CCCCN1)c1cc(OCC(F)(F)F)ccc1OCC(F)(F)F` (stereo not given) [Flecainide acetate], with 6.31; and `CC(C)CN(C[C@@H](O)[C@H](Cc1ccccc1)NC(=O)O[C@H]1CO[C@H]2OCC[C@H]21)S(=O)(=O)c1ccc(N)cc1` [Darunavir], with -0.913. In the case of `Clc1ccccc1C(c1ccccc1)(c1ccccc1)n1ccnc1` [Clotrimazole], the excitability was 11.3. Consider `CC(=O)S[C@@H]1CC2=CC(=O)CC[C@]2(C)[C@H]2CC[C@@]3(C)[C@@H](CC[C@@]34CCC(=O)O4)[C@H]12` [Spironolactone], for which the excitability was 3.91. As to `CCOc1nc2cccc(C(=O)O)c2n1Cc1ccc(-c2ccccc2-c2nnn[nH]2)cc1` [Candesartan], the excitability was -3.55. As to `CN(C)CC/C=C1/c2ccccc2COc2ccc(CC(=O)O)cc21` [Olopatadine hydrochloride], the excitability was found to be 5.43.

With `CS(=O)(=O)CCNCc1ccc(-c2ccc3ncnc(Nc4ccc(OCc5cccc(F)c5)c(Cl)c4)c3c2)o1` [Lapatinib], the excitability was 15.5. Then `OCCN(CCO)c1nc(N2CCCCC2)c2nc(N(CCO)CCO)nc(N3CCCCC3)c2n1` [Dipyridamole], with -2.85; and `CC(C)(C)NC(=O)[C@@H]1C[C@@H]2CCCC[C@@H]2CN1C[C@@H](O)[C@H](Cc1ccccc1)NC(=O)[C@H](CC(N)=O)NC(=O)c1ccc2ccccc2n1` [Saquinavir mesylate], with 7.09; and `CCN(CC)CCNC(=O)c1c(C)[nH]c(/C=C2\C(=O)Nc3ccc(F)cc32)c1C` [Sunitinib malate], with 15.8.

With `C[C@H]1C[C@@H]2[C@H]([C@@H](O)C[C@@]3(C)[C@H]2CC[C@]3(O)C(=O)CO)[C@@]2(C)C=CC(=O)C=C12` [Methylprednisolone], the excitability worked out at 1.52.

Turning to `C/C(O)=C(\C#N)C(=O)Nc1ccc(C(F)(F)F)cc1` [Teriflunomide], the excitability is 9.34. With `Cc1cn([C@H]2C=C[C@@H](CO)O2)c(=O)[nH]c1=O` [Stavudine] the figure was 1.32; with `Cc1cccc(C)c1OCC(C)N` (stereo not given) [Mexiletine hydrochloride], 3.31; with `CCCN(CCc1cccs1)[C@H]1CCc2c(O)cccc2C1` [Rotigotine hydrochloride], 13.6.

Turning to `CN1CC(=O)N2[C@H](c3ccc4c(c3)OCO4)c3[nH]c4ccccc4c3C[C@@H]2C1=O` [Tadalafil], the excitability was 5.81.

For the origin of these results see the supplement of paper PMC9950053.
